Reference: PubChem BioAssay (EPA / NIEHS)
Calls of active or inactive are those of the source. How the source made its calls: active means hit-call score of the fitted dose curve at least 0.9, where 1 is the maximum; inactive means score below 0.9.

Experiment: APR_HepG2_StressKinase_24hr: Apredica 24-hour HepG2 Assay for Stress Kinase (AID 2282922)
Conditions: HepG2 stress kinase (phospho-c-Jun) imaging, actives raise or lower the signal
Protocol: APR_HepG2_24hr is a cell-based, multiplexed-readout assay that uses HepG2, a human liver cell line, with measurements taken at 24 hours after chemical dosing in a 384-well plate.APR_HepG2_StressKinase_24hr is one of 10 assay component(s) measured or calculated from the APR_HepG2_24hr assay. It is designed to make measurements of enzyme activity, a form of enzyme reporter, as detected with fluorescence intensity signals by HCS Fluorescent Imaging technology.Data from the assay component APR_HepG2_StressKinase_24hr was analyzed into 1 assay endpoint. This assay endpoint, APR_HepG2_StressKinase_24hr, was analyzed with bidirectional fitting relative to DMSO as the negative control and baseline of activity. Using a type of enzyme reporter, measures of protein for gain or loss-of-signal activity can be used to understand the signaling at the pathway-level as they relate to the gene . Furthermore, this assay endpoint can be referred to as a primary readout, because this assay has produced multiple assay endpoints where this one serves a signaling function. To generalize the intended target to other relatable targets, this assay endpoint is annotated to the cell cycle intended target family, where the subfamily is stress response.
Cells were treated with dimethyl sulfoxide (DMSO) as a solvent control at a final concentration of 0.5% v/v or with compounds in DMSO with a resulting final DMSO concentration of 0.5% v/v. Compound treatment was done at concentrations of 0.39, 0.78, 1.56, 3.12, 6.24, 12.5, 25, 50, 100, and 200 uM in duplicate on each plate. Cells were treated with compounds for 1, 24, or 72 hr. Carbonyl […] m-chloro-phenylhydrazone (CCCP) and taxol were used as positive controls for mitochondrial function and cytoskeletal stability, respectively; DMSO served as the negative control for this experiment. Cells were fixed by the direct addition of 50 uL formaldehyde in Hank's Balanced Salt Solution (HBSS) to a final concentration of 3.7%. After incubation in the fixation medium for 30 min at room temperature (293-298 K), cells were rinsed twice with HBSS and treated with cell permeabilization buffer (16 uL of 0.5% Triton X-100) for 10 min at room temperature (293-298 K) before labeling. For mitochondrial membrane potential and mitochondrial measurements, pre-fixed cells were incubated with 50 uL of MitoTracker Red CMXRos (Invitrogen) at a concentration of 250 nM for 30 min before fixation. In the remaining cases, post-fixed cells were labeled by incubation with a multiplexed mixture of primary antibodies in HBSS for 60 min at room temperature (293-298 K) to detect immunoreactivity of c-Jun (1:500), phospho-histone H3 (1:100), phospho-histone H2A.x (1:200), p53 (1:400), alpha-tubulin (1:200) and Hoechst 33342 (2 ug/mL). Cells were labeled for multiplexed imaging on two separate plates: a) Hoechst 33342, MitoTracker Red, phospho-histone H3, and alpha-tubulin, and b) Hoechst 33342, phospho-histone H2A.x, and c-Jun. A final rinse with HBSS (50 uL) was performed before analysis. The primary and secondary antibodies for the proteins were phospho-histone H3 (rabbit anti-phospho-histone H3 and FITC-donkey anti-rabbit IgG), phospho-histone H2A.x (mouse anti-phospho-histone H2A.x and FITC-donkey anti-mouse IgG), c-Jun (rabbit anti-phospho-c-Jun and Cy3-donkey anti-rabbit IgG), p53 (sheep anti-p53 and Cy5-donkey anti-sheep IgG), alpha-tubulin (mouse anti-alpha-tubulin and Cy5-donkey anti-mouse IgG). These antibodies are available as the CellCiphr HepG2 assay kit (Millipore).Digital images of each well were captured using a Cellomics ArrayScan VTI (Thermo Scientific Cellomics) (0.8 NA objective, 0.63x optical coupler, and XF-93 filter set) at 20x magnification. The images were acquired using the autofocus feature of the ArrayScan instrument, which entails the following steps. First, the camera focuses on channel 1 (Hoechst 33342), where nuclei are identified. Second, a Z offset of 1 um is used for capturing mitochondria (MitoTracker Red). […]

Row | Compound | outcome | AC50
1 | CCCCc1ccccc1 | inactive | –
2 | CCNc1nc(Cl)nc(NC(C)(C)C)n1 | inactive | –
3 | O=P1(N(CCCl)CCCl)NCCCO1 (stereo not given) | inactive | –
4 | Nc1cc2c3c(c1)C(c1ccccc1)=N[C@@H](NC(=O)c1cccnc1)C(=O)N3CC2 | inactive | –
5 | CSC(C)(C)C=NO | inactive | –
6 | Cc1ccc([N+](=O)[O-])cc1C | inactive | –
7 | CCC1(c2ccccc2)C(=O)N=C(O)NC1=O (stereo not given) | inactive | –
8 | Nc1ccc(Cl)cc1 | inactive | –
9 | CCOc1ccc(C(C)(C)COCc2cccc(Oc3ccccc3)c2)cc1 | inactive | –
10 | CCCN(CCC)c1c([N+](=O)[O-])cc(C(C)C)cc1[N+](=O)[O-] | inactive | –
11 | CCN(CC)c1ccccc1 | inactive | –
12 | COCCOCCO | inactive | –
13 | c1nc[nH]n1 | inactive | –
14 | CN(C)C(=O)Cl | inactive | –
15 | CC(C)(C)c1ccc(O)cc1 | inactive | –
16 | OCC1CO1 (stereo not given) | inactive | –
17 | CCCCCCCc1ccc(O)cc1 | inactive | –
18 | O=P(Oc1ccccc1)(Oc1ccccc1)Oc1ccccc1 | inactive | –
19 | c1ccc(OP(Oc2ccccc2)Oc2ccccc2)cc1 | inactive | –
20 | CC(C)(C)OOC(C)(C)C | inactive | –

Row | Compound | outcome | AC50
21 | CCCCN(CCCC)N=O | inactive | –
22 | O=[N+]([O-])c1ccc(Cl)c(Cl)c1 | inactive | –
23 | O=C(O)C1C(C(=O)O)C2(Cl)C(Cl)=C(Cl)C1(Cl)C2(Cl)Cl (stereo not given) | inactive | –
24 | Cc1ccc(O)cc1C | inactive | –
25 | c1ccc2c(c1)Nc1ccccc1S2 | inactive | –
26 | CCCCN(CCCC)SN(C)C(=O)Oc1cccc2c1OC(C)(C)C2 | inactive | –
27 | ClC(Cl)(Cl)c1ccccc1 | inactive | –
28 | c1cc2c3c(cccc3c1)CC2 | inactive | –
29 | CCOP(=S)(Oc1ccc([N+](=O)[O-])cc1)c1ccccc1 (stereo not given) | inactive | –
30 | CCOP(=S)(OCC)SCSCC | inactive | –
31 | [N-]=[N+]=[N-] | inactive | –
32 | O=C(O)C(Cl)Cl | inactive | –
33 | CC(Cl)(Cl)C(=O)O | inactive | –
34 | CCOC(=O)c1ccccc1C(=O)OCC | inactive | –
35 | Nc1ccc2ccccc2c1 | inactive | –
36 | CCOS(=O)(=O)OCC | inactive | –
37 | Cc1ccc(N)cc1N | inactive | –
38 | CC(Cc1ccc(OCC(=O)O)cc1)NCC(O)c1csc(C(F)(F)F)n1 (stereo not given) | inactive | –
39 | CCC(C)(C)c1ccc(O)cc1 | inactive | –
40 | ClC1=C(Cl)C2(Cl)C3C(Cl)C(Cl)CC3C1(Cl)C2(Cl)Cl (stereo not given) | – | 96.7 µM (active)
